Compounds with a hit are over-represented: about 2.3% of the library has one in this group of screens.
HIF-2a block: blocks HIF-2a reporter activity; inhibition, % at 18.8 µM; 786-0 RCC cells HIF-2a reporter, luciferase luminescence, overnight; 360,000 tested, 0.72% active;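 active means inhibition of the luminescence signal of 40% or more relative to plate controls, in a single-dose primary screen at 18.75 µM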
KKLEB tox: counter-screen for CF NF-kB inhibitors: cytotoxicity; 360,000 tested, 0.36% active; KKLEB CF airway cells viability, ATPlite luminescence, overnight; active compounds read low; cells stimulated with P. aeruginosa culture filtrate; AID 602141; activity change (cytotoxicity), % at 5 µM;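 active means corrected activity change at or below -50% at 5 µM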
hiPSC survival: increases survival of single human iPS cells; AID 602274; survival enhancement, % at 20 µM; 360,000 tested, 0.044% active; hiPSC single-cell survival, ATPlite luminescence; 100% = ROCK inhibitor wells, 0% = DMSO; in the data active means survival enhancement above about 18%;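 further: cells exposed to compounds for 16 hours before the ATP read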
CF NFkB inh: cystic fibrosis NF-kB activation inhibition; KKLEB NF-kB-GFP reporter, PAF-induced, GFP fluorescence overnight; inhibition, % at 5 µM; 360,000 tested, 0.86% active;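 active means at least 50% inhibition at 5 µM, scaled per plate between neutral and stimulator controls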;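 further: PAF is a Pseudomonas aeruginosa culture filtrate used as stimulus; plate controls were PAF-stimulated DMSO wells for no effect and unstimulated DMSO wells for full effect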
TWEAK Fn14 block: inhibitors of TWEAK-Fn14 interaction signaling. TWEAK-stimulated Fn14 reporter cells, luciferase luminescence, 8 h. inhibition, % at 10 µM. 360,000 tested, 2% active; in the data active means inhibition above about 50%
LGR2 antag: blocks bursicon-induced cAMP signaling via Drosophila LGR2 | HEK293 LGR2, CRE-luciferase, bursicon-stimulated, 4 h | inhibition, % at 9.99 µM | 380,000 tested, 0.35% active;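 active means drop in luminescence signal, shown as inhibition above about 50% in the replicate tests, limit read from the data, passing the limit was not always enough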;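 further: agonist challenge used bursicon conditioned medium at about half maximal strength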
* hit, by the source's call; · = not tested or not shown.

SMILES	HIF-2a block	KKLEB tox	hiPSC survival	CF NFkB inh	TWEAK Fn14 block	LGR2 antag
O=C(Nc1ccc(N2CCN(C(=O)c3ccc(Cl)cc3)CC2)cc1)c1ccc2c(c1)OCCO2	-13	14	-2	-7	92*	26
O=C1/C(=C\c2ccccc2)CCc2c1[nH]c1ccccc21	-235	-30	-2	26	38	·
COc1ccccc1C(=O)NC(=S)N1CCCc2ccccc21	-88	-1	-3	-5	59*	-31
COc1cccc2sc(Nc3nc4ccc(NC(C)=O)cc4s3)nc12	-190	-5	-2	-23	51*	·
O=C(CCCN1C(=O)/C(=C/c2ccccc2Cl)SC1=S)Nc1cccnc1	0	6	0	-10	11	10
CN1C(=O)c2cc(NC(=O)Nc3ccc(Cl)cc3)ccc2OC[C@@H]2O[C@H](CC(=O)O)CC[C@@H]21	·	·	·	·	·	17
CCCNC(=O)N(C)C[C@@H]1Oc2cc(-c3ccccc3F)ccc2S(=O)(=O)N([C@@H](C)CO)C[C@@H]1C	·	·	·	·	·	-3
C[C@@H]1CN([C@H](C)CO)C(=O)c2cc(C#CC(C)(C)O)cnc2O[C@@H]1CN(C)C(=O)C1CCOCC1	·	·	·	·	·	3
Cc1ccc(-c2csc(=Nc3cccnc3)n2CCCn2ccnc2)cc1C	11	-6	0	75*	84*	·
O=C1/C(=C/c2ccccc2)CCc2ccc(Cl)nc21	12	4	-2	-4	72*	70*
C[C@H]1CN([C@@H](C)CO)C(=O)c2cc(NC(=O)Nc3ccc4c(c3)OCO4)ccc2O[C@H]1CN(C)Cc1ccc(-c2ccccc2)cc1	·	·	·	·	·	5
O=C(C1CCCCC1)N1CC2(C1)[C@@H](c1ccccc1)[C@H](CO)N2Cc1nccs1	·	·	·	·	·	5
OC[C@@H]1[C@@H](c2ccc(Cl)cc2)C(c2cccc(Cl)c2)=NN1c1ccccc1	-3	-2	-1	34	62*	-4
CO[C@H]1CN(C)C(=O)c2ccc(NS(C)(=O)=O)cc2OC[C@H](C)N(C(=O)c2ccc3c(c2)OCO3)C[C@@H]1C	·	·	·	·	·	4
Cc1cccc(NC(=O)CN2C(=O)S/C(=C\c3ccc(O)c([N+](=O)[O-])c3)C2=O)c1	26	2	0	1	10	-17
CC(=O)c1cn(CCOc2cc(C)ccc2C)c2ccccc12	4	3	0	-7	100*	13
CCOC(=O)CN1C(=O)c2ccccc2C1=O	17	14	-2	-10	2	·
CCSc1nnnn1-c1ccccc1	9	11	-3	-6	-6	-3
CC12CCC(=O)C=C1CCC1C2C(O)CC2(C)C1CCC2(O)C(=O)COC(=O)COCC(=O)O (configuration not stated)	15	19	3	70*	-34	·
CC(=O)Nc1nc(C)c(-c2csc(Nc3cccc([N+](=O)[O-])c3)n2)s1	-31	-39	0	86*	59*	16
CO[C@@H]1CN(C)C(=O)c2cc(NC(=O)c3ccc(F)cc3)ccc2OC[C@H](C)N(C(C)=O)C[C@H]1C	·	·	·	·	·	0
O=C(c1cccnc1)N1C[C@@H]2[C@H](c3ccccc31)[C@H](CO)N2C(=O)CN1CCOCC1	·	·	·	·	·	-9
NS(=O)(=O)c1ccc(N=Nc2c[nH]c(=O)c(O)c2)cc1	41*	1	0	3	2	-3
Cc1cc(O)cc2c1C1CCC3(C)C(O)CCC3C1C=C2 (configuration not stated)	-118	3	0	4	-5	1
O=C(/C=C/c1cnc2ccccc2n1)NC12CC3CC(CC(C3)C1)C2	-64	-10	-3	4	73*	34
SMILES	HIF-2a block	KKLEB tox	hiPSC survival	CF NFkB inh	TWEAK Fn14 block	LGR2 antag
CCCC(=O)Nc1ccc2c(c1)OC[C@H](C)N(C(=O)c1cnccn1)C[C@H](C)[C@@H](OC)CN(C)C2=O	·	·	·	·	·	-4
O=C1C=C(Nc2cccnc2)c2ccccc2C1=O	17	10	2	54*	2	7
COc1ccc2c3c(n(C)c2c1)[C@H](CO)N(C(=O)c1ccccc1)CC31CN(C)C1	·	·	·	·	·	-3
c1ccc(-n2cnc3cc(NCc4cccs4)ccc32)cc1	-62	-12	-1	-8	93*	·
Cc1cccc(CCNc2nc3ccc(C)cc3n3cnnc23)c1	-102	6	0	-6	74*	-59
COc1ccc(NC(=O)/C(C#N)=C\c2cc(C)n(-c3ccc4c(c3)OCO4)c2C)cc1	-33	-32	-1	35	51*	9
COc1cc(/C=N/Nc2nc3c(c(=O)n(C)c(=O)n3C)n2Cc2ccccc2)ccc1OC(=O)c1ccco1	-29	9	-1	-79	72*	51*
CCCCN=C1NN=C(c2ccc3c(c2)OCCO3)CS1	-59	-1	-1	-2	70*	35
Cc1ccc(O)c(C(=O)C=Cc2ccccc2)c1	-14	2	-4	-8	54*	-27
C[C@H](CO)N1C[C@H](C)[C@H](CN(C)C(=O)c2ccc(F)cc2)Oc2ncc(Br)cc2C1=O	·	·	·	·	·	32
Cn1ncc2c(N3CCN(c4ccccc4F)CC3)ncnc21	-57	12	6	6	-4	-14
C/C(=N\NC(=O)c1ccccc1O)c1cccs1	7	-4	-1	10	73*	52*
O=C(O)c1ccc(-n2cc(-c3cc4ccccc4oc3=O)[nH]c2=S)cc1	-13	6	0	1	73*	-30
O=C(Cc1ccccn1)N1CC2(C1)[C@H](c1ccccc1)[C@H](CO)N2C(=O)c1ccncc1	·	·	·	·	·	22
COc1ccc(C(C(=O)NC2CCCCC2)N(C(=O)CCl)c2cccc(Cl)c2)cc1 (configuration not stated)	36	-76*	-2	100*	58*	·
CCCCN1C(=O)/C(=C/C=C2\Oc3ccccc3N2CC)SC1=S	-17	-10	1	-114	5	39
COc1cc(SC)ccc1C(=O)Nc1ccc(Br)cn1	38	-85*	-1	-10	97*	·
COc1cc(-c2ccc3oc(-c4ccsc4)cc(=O)c3c2)cc(OC)c1OC	-47	15	-2	-5	25	64*
CC[C@H](C)[C@@H]1OC(=O)[C@@H](C)[C@@H](CC)NC(=O)[C@H](C)N(C)C(=O)C(C)(C)C(=O)C(C)NC(=O)[C@H](Cc2ccccc2)N(C)C(=O)[C@H](C(C)C)N(C)C(=O)CNC(=O)[C@H](CC(C)C)N(C)C(=O)CNC1=O (some centres not stated)	11	-97*	-5	91*	-23	·

Assay outcomes: PubChem BioAssay, several laboratories
